# Screening data as filed in PubChem BioAssay.
# Sampled rows, rich in hits. Any-hit rate of the full collection: about 7.3%.
# SMN2 splice enh = SMN2 splice variant enhancement; HEK293 SMN2-luciferase splicing reporter, luminescence, 30-36 h; Potency, µM (titrated, usually from 46.1 µM), actives largely listed as activators; 210,000 compounds, 2.8% hits; AID 1458; further: nearly all actives have a fitted effect of over 55% in size
#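 HEK293 cells carry an SMN2 […]–luciferase reporter in which exon 7 inclusion puts luciferase in frame. Cells were plated 10-12 h before compound addition, then incubated 30-36 h at 37C. ONE-Glo luminescence was read; sodium butyrate at 4.5 mM final served as control.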
# NPC1 promoter act = NPC1 promoter activation. Huh7 NPC1 promoter luciferase reporter, 24 h. Potency, µM (doses to about 9.22 µM), most hits filed as activators. 320,000 compounds, 2.4% hits. AID 485313; further: nearly all actives have a fitted effect of over 60% in size
#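 Luminescence from an NPC1 promoter-driven luciferase reporter in stably transfected Huh7 cells was measured after 24 h compound treatment at 37 °C, followed by 10 min ambient incubation with luciferase detection reagent.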
# ELG1 genotoxic = inducers of genotoxicity in HEK293T ELG1-luciferase cells. HEK293T ELG1-luciferase reporter, luminescence, 16 h. Potency, µM (top dose mostly 46 µM), most hits filed as activators. 330,000 compounds, 1.3% hits; further: nearly all actives have a fitted effect of over 60% in size
#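 DMSO vehicle served as control against compound-treated ELG1-luciferase HEK293T cells; exposure lasted 16 hr at 37 °C and 5% CO2, followed by ONE-Glo luminescence detection after 30 min.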
# FLuc modulator = firefly luciferase modulation, counter-screen for miR-21 project. AID 588342. 360,000 compounds, 6.9% hits. purified FLuc, Km substrates, luminescence inhibition. P08659. Potency, µM (top dose mostly 57.5 µM), hits mostly inhibitors; further: nearly all actives have a fitted effect of over 55% in size
# Target sequence (P08659 whole entry, looked up): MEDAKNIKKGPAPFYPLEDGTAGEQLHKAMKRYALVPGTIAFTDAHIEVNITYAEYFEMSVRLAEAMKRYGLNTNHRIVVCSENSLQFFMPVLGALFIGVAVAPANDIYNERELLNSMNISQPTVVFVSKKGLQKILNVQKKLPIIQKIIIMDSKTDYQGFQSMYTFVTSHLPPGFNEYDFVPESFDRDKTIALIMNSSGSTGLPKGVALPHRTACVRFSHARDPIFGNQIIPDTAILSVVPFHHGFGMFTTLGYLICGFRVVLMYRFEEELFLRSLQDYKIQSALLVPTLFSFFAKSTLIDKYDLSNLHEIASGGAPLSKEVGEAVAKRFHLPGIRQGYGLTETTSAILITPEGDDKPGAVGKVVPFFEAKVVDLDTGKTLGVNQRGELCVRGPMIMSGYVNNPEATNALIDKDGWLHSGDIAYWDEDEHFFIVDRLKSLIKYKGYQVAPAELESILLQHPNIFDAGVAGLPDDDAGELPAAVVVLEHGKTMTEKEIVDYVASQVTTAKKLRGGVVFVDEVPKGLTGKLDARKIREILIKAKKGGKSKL
#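 Biochemical qHTS of compounds, final roughly 60 µM downward over six points, against 10 nM purified firefly luciferase using Km concentrations of substrates (10 uM D-luciferin, 10 uM ATP) in Tris acetate pH 7.5 buffer; luminescence output.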
# Luc counter = Kinase-Glo luciferase inhibition (counter-screen); AID 1379; 200,000 compounds, 0.28% hits; Q27757; Kinase-Glo luciferase, ATP luminescence, 8 min; Potency, µM (top dose mostly 38.3 µM), actives largely listed as inhibitors; further: nearly all actives have a fitted effect of over 60% in size
#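 Compound is pinned into ATP-containing buffer (10 uM ATP, imidazole pH 7.2, 7 mM MgCl2). Kinase-Glo luciferase reagent is then added. Light output is recorded following an 8-min room-temperature incubation.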
# Rab9 promoter act = Rab9 promoter activation | Potency, µM (top dose mostly 9.22 µM), hits mostly activators | Huh7 Rab9 promoter-luciferase reporter, luminescence, 24 h | 320,000 compounds, 2.8% hits | AID 485297; further: nearly all actives have a fitted effect of over 60% in size
#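 Using Huh7 cells stably transfected with Rab9 promoter–luciferase, compounds were incubated 24 h at 37 °C, 5% CO2; luciferase luminescence was read 10 min after reagent addition.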
# Numbers stand for hits; . = inactive; ? = inconclusive; / = no result given; [ ] = remark or other dose. The call rests on the fitted dose curve; in most records, active means well fitted curve in the direction sought with a large enough effect; inconclusive means small, poorly fitted or top-dose-only effect, or another doubt; inactive means no such curve, though single readings can be large; an effect the other way counts as inactive or inconclusive.
SMILES,SMN2 splice enh,NPC1 promoter act,ELG1 genotoxic,FLuc modulator,Luc counter,Rab9 promoter act
COc1cc2[nH]c3c(N4CCN(c5ccccn5)CC4)ncnc3c2cc1OC,.,.,.,13µM,.,.
O=C(N/N=C/c1ccoc1)c1ccccc1O,/,.,?,11µM,/,.
Cc1ccc(-n2ncc3c(N4CCCCC4)ncnc32)cc1Cl,/,/,/,0.13µM,/,/
N#C/C(=C\c1ccc(N2CCOCC2)o1)C(=O)NC1CCCCC1,/,.,.,17µM,/,.
Cc1cc(/C=C(\C#N)C(=O)Nc2ccccc2)c(C)n1-c1ccc2c(c1)OCO2,.,.,.,11µM,.,.
Cc1cc(Cl)cc2sc(NC(=O)C3CC3)nc12,/,.,.,.,/,.
CCN1CCN(Cc2ccccc2NC(=O)Nc2ccc(C)cc2)CC1,?,?,10µM,24µM,.,4µM
O=C(Cc1cccs1)Nc1ccc(Cl)cc1,?,.,.,?,.,.
CCOC(=O)c1cc(C(=O)Nc2sc3c(c2C#N)CCCC3)nn1C,/,.,.,4.78µM,/,?
O=C(Nc1cc(C(F)(F)F)ccc1N1CCOCC1)c1cn2ccccc2n1,.,.,.,.,.,.
CC(=O)Nc1ccc(S(=O)(=O)Nc2nc3ccccc3nc2Nc2cccc(O)c2)cc1,/,.,.,?,/,.
CC1(C)Cc2c(sc3nc(-c4ccccc4)oc(=O)c23)CO1,?,.,.,1.2µM,.,.
CCNC(=S)N/N=C/c1sc(N2CCCCC2)nc1-c1cccs1,/,.,?,1.9µM,11µM,?
CCOc1c2ccc(C(=O)NCCc3cccs3)cc2nn1CC,14µM,?,?,24µM,.,3.5µM
COc1ccc(-c2cc3ccccc3oc2=O)cc1NC(=O)c1ccc([N+](=O)[O-])o1,.,.,.,.,.,3.5µM
O=C(O)c1ccccc1C(=O)Nc1cccc([N+](=O)[O-])c1,/,.,.,.,/,.
Brc1c(CSc2nc3ccccc3s2)nc2ncccn12,7.1µM,3.2µM,?,12µM,.,3.2µM
Cc1cc(C)c2c(n1)SCCN2C(=O)Nc1ccc(C(=O)Nc2ccc(C(C)C)cc2)cc1,/,/,/,.,/,/
Cc1ccc(NC(=S)Nc2ccccn2)cc1C,/,.,.,16.9µM,/,?
CSc1ccc(NC(=O)Nc2cccn(Cc3ccccc3)c2=O)cc1,/,.,.,11µM,.,.
O=C(CCCCn1c(=O)c2ccccc2n(Cc2ccccc2F)c1=O)NCc1ccc2c(c1)OCO2,.,/,/,.,/,/
Cc1ccccc1NC(=O)CSc1nnc(-c2ccccn2)o1,/,.,.,.,/,?
O=c1cc(CF)[nH]c(=S)[nH]1,.[9.22 µM],/,/,/,.[7.66 µM],/
O=C(Cc1cccs1)Nc1ccc(N2CCOCC2)cc1,?,?,?,16.9µM,.,?
CC(C)CCN(Cc1ccco1)C(=O)c1cc2c(s1)-c1ccccc1OC2,.,/,/,.,/,/
SMILES,SMN2 splice enh,NPC1 promoter act,ELG1 genotoxic,FLuc modulator,Luc counter,Rab9 promoter act
CCN(CC)CCn1c(NCc2ccc(C)o2)nc2ccccc21,.,.,.,.,.,.
Cc1cc(C(=O)Nc2cccnc2)on1,.,.,.,.,.,.
CCOc1ccccc1NC(=O)Cn1c(=O)nc(-c2ccccc2F)c2cc(Cl)ccc21,/,/,/,.,/,/
Cc1cc(/C=C(/C#N)C(=O)Nc2ccccc2)c(C)n1-c1cccnc1,.,?,.,1.5µM,.,4µM
COc1ccc(NC(=O)CSc2nc3c(oc4ccccc43)c(=O)n2-c2ccccc2)cc1OC,.,/,/,.,/,/
O=C(COC(=O)c1ccccc1)Nc1ncc([N+](=O)[O-])s1,/,/,.,/,/,/
COc1ccccc1C(=O)Nc1onc2c1CCCC2,3.5µM,/,/,2.7µM,/,/
CCn1cc(/C=N/O)c(C)n1,?,.,.,.[2.3 µM],.,.
CCCCOC(=O)c1ccc(NC(=O)Cc2coc3c(C)c(C)ccc23)cc1,.,/,/,.,/,/
COC(=O)c1cc2oc(C)cc2n1Cc1cccc(Cl)c1,.,/,/,.,/,/
COc1ccc(CC(=O)NC2CC(=O)N(c3cccc(F)c3)C2)cc1 (configuration not stated),/,/,/,.,/,/
C=CC(C)(C)c1cc2cc3ccoc3cc2oc1=O,.,.,.,21.3µM,.,.
COC(=O)c1ccc(Cl)c(NC(=O)C2CCN(S(=O)(=O)Cc3ccccc3)CC2)c1,/,/,/,.,/,/
CCn1c(C)nc2cc(C(=O)OC(C(F)(F)C(F)F)C(F)(F)C(F)F)ccc21,.,?,16µM,3.8µM,.,?
CCOc1cc(-c2nc(-c3ccc(C)nc3OC)no2)cc(OCC)c1OCC,.,.,.,.,.,.
CCOC(=O)c1sc(NC(=O)c2ccc(=O)[nH]c2)nc1C,/,.,.,?,/,.
Cc1cc(C(=O)N/N=C/c2ccc3c(c2)OCO3)c(C)o1,/,?,?,6µM,13µM,3.2µM
CCN(CC)S(=O)(=O)c1ccc2c(c1)N(CC(=O)N1CCN(c3cccc(C)c3C)CC1)C(=O)CO2,/,/,/,.,/,/
Cc1ccc(NC(=O)c2cnc(SCC(=O)NCC3CCCO3)n(C)c2=O)cc1C (configuration not stated),/,?,21µM,4.8µM,/,?
COc1ccc(Cl)cc1C(=O)NCc1nnnn1-c1ccccc1,/,/,/,.,/,/
Cc1ccc(N(CC(=O)Nc2ccc(-c3nc4ccc(C)cc4s3)cc2)S(C)(=O)=O)cc1,.,?,?,7.6µM,.,?
COc1cc(/C=N/NC(=O)CCc2ccccc2)ccc1O,.,.,.,?,.,.
COc1ncccc1-c1nnn(-c2ccc(Cl)c(Cl)c2)n1,/,2.8µM,?,4.8µM,/,3.2µM
Cn1/c(=N/N=C/c2ccc([N+](=O)[O-])cc2)sc2ccccc21,.,.,?,2.1µM,.,.
CC(=O)c1ccc(NC(=O)c2cc(-c3ccc(C)s3)nc3ccccc23)cc1,.,/,/,.,/,/
SMILES,SMN2 splice enh,NPC1 promoter act,ELG1 genotoxic,FLuc modulator,Luc counter,Rab9 promoter act
Cc1ccc(Cn2cccc(NC(=O)c3ccco3)c2=O)cc1,.,.,.,15µM,.,?
CN(C)S(=O)(=O)c1ccc(-c2cn3ccccc3n2)cc1,?,?,5.8µM,5.36µM,.,2.51µM
COc1ccc(-n2c(C)cc(/C=C3/SC(=S)N(C)C3=O)c2C)cc1,.,?,10µM,3.4µM,.,?
Cc1ccc2cc(CCNC(=O)c3cccs3)c(=O)[nH]c2c1,10µM,3.2µM,?,11µM,.,?
Fc1ccc(NCc2ccccc2-c2nnc(-c3ccccc3Cl)o2)cc1Cl,.,/,/,?,/,/
COC(=O)c1ccc(C(NC(=O)OCc2ccccc2)/C(C)=C/[C@@H](C)C(=O)NCc2nc3ccccc3s2)cc1 (some centres not stated),.,/,/,/,.,/
COc1cc(/C=C/c2sc3ccccc3[n+]2CCCS(=O)(=O)[O-])ccc1O,.,.,.,13µM,8.9µM,.
O=C(Nc1nc2c(s1)CCCC2)c1ccc(Br)o1,11µM,2.2µM,12µM,1.5µM,.,1.3µM
O=C(N/N=C/C(Br)=C/c1ccccc1)C1CC1,/,.,.,?,.,2.8µM
